Drawing on the supplement of paper PMC13380429, this text covers morphology score and SARS-CoV-2 infection rate for 27 compounds.

Experiment [1] relates to Vero E6 infected with SARS-CoV-2. As to the kind of experiment: morphology score (similarity to uninfected cells); higher = more like uninfected cells. Particulars: 24 h.
Experiment [2] shares this test system. As to the kind of experiment: SARS-CoV-2 infection rate relative to infected DMSO; higher = more infection, active = 60 or less. To be noted: 24 h.

Each structure is given as a SMILES string.

For the compound `CC[C@H](C)[C@H](N)C1=N[C@H](C(=O)N[C@@H](CC(C)C)C(=O)N[C@H](CCC(=O)[O-])C(=O)N[C@H](C(=O)N[C@H]2CCCCNC(=O)[C@H](CC(N)=O)NC(=O)[C@@H](CC(=O)[O-])NC(=O)[C@H](Cc3cnc[nH]3)NC(=O)[C@@H](Cc3ccccc3)NC(=O)[C@H]([C@@H](C)CC)NC(=O)[C@@H](CCCN)NC2=O)[C@@H](C)CC)CS1.[Zn+2]` [bacitracin-zinc] (10 µM), in experiment [1], the morphology score is -0.0221. Moreover, the SARS-CoV-2 infection rate in experiment [2] is 108% (inactive).

With `Cc1nc2cnc3ccc(C#Cc4cccnc4)cc3c2n1-c1ccc(C(C)(C)C#N)cc1` (10 µM), the morphology score in experiment [1] worked out at 0.114. Besides, the SARS-CoV-2 infection rate in experiment [2] is 109% (inactive).

As for `CC(C)[C@]12O[C@H]1[C@@H]1O[C@]13[C@]1(O[C@H]1C[C@H]1C4=C(CC[C@@]13C)C(=O)OC4)[C@@H]2O` [triptolide] (10 µM), the morphology score in experiment [1] was found to be 0.381. In addition, the SARS-CoV-2 infection rate in experiment [2] is 89% (inactive).

Compound `Cc1n[nH]c(C)c1Cc1sc2c(c1C(=O)N1C[C@H](O)CO1)c(=O)n(C)c(=O)n2CC(C)C` (10 µM) displayed a morphology score in experiment [1] of 0.0657. In addition, the SARS-CoV-2 infection rate in experiment [2] was 106% (inactive).

In experiment [1], `CCCNC(C)(C)COC(=O)c1ccccc1` [meprylcaine] (10 µM) returned a morphology score of 0.0721. Further, the SARS-CoV-2 infection rate in experiment [2] is 102% (inactive).

`O=C1C(CC[S+]([O-])c2ccccc2)C(=O)N(c2ccccc2)N1c1ccccc1` (centres undefined) [sulfinpyrazone] (10 µM) returned a morphology score in experiment [1] of 0.0498. The SARS-CoV-2 infection rate in experiment [2] is 108% (inactive).

`CC(C)Oc1ccc2c(=O)c3cc(C(=O)O)ccc3oc2c1` (10 µM) displayed a morphology score in experiment [1] of 0.0971. For the same compound, the SARS-CoV-2 infection rate in experiment [2] was 100% (inactive).

`COc1ccc(Nc2ncnc3ccc(OC)cc23)cc1` (10 µM): the morphology score in experiment [1] was -0.228. For the same compound, the SARS-CoV-2 infection rate in experiment [2] is 122% (inactive).

In turn, `C[C@@H](Oc1cc(-n2cnc3ccc(CN4CCN(C)CC4)cc32)sc1C(N)=O)c1ccccc1C(F)(F)F` (0.833333 µM) registered a morphology score in experiment [1] of 0.0643. Besides, the SARS-CoV-2 infection rate in experiment [2] was 94% (inactive).

Turning to `COC(=O)N[C@H](C(=O)N1CC2(CC2)C[C@H]1c1nc(-c2ccc3c(c2)C(F)(F)c2cc(-c4ccc5[nH]c([C@@H]6[C@H]7CC[C@H](C7)N6C(=O)[C@@H](NC(=O)OC)C(C)C)nc5c4)ccc2-3)c[nH]1)C(C)C` [ledipasvir] (10 µM), the morphology score in experiment [1] amounted to 0.191. The SARS-CoV-2 infection rate in experiment [2] is 99.5% (inactive).

`CCCCCCCC/C=C/C(=O)O` [trans-2-undecenoic-acid] (10 µM) came in with a morphology score in experiment [1] of 0.204. Also, the SARS-CoV-2 infection rate in experiment [2] is 112% (inactive).

In turn, `c1ccc(-c2ccc(C(c3ccccc3)n3ccnc3)cc2)cc1` (centres undefined) [bifonazole] (10 µM) returned a morphology score in experiment [1] of 0.407. For the same compound, the SARS-CoV-2 infection rate in experiment [2] was 79% (inactive).

The compound `Cc1ccc(NC(=O)C2(c3ccc4c(c3)OC(F)(F)O4)CC2)nc1-c1cccc(C(=O)O)c1` [lumacaftor] (10 µM) came in with a morphology score in experiment [1] of 0.0696. In experiment [2], the SARS-CoV-2 infection rate is 114% (inactive).

In turn, `COc1c(C)cnc(Cn2cnc3c(Cl)nc(N)nc32)c1C` (10 µM) displayed a morphology score in experiment [1] of 0.256. In addition, in experiment [2], the SARS-CoV-2 infection rate is 98.5% (inactive).

In experiment [1], `C[C@@H]1C[C@H]2[C@@H]3C[C@H](F)C4=CC(=O)C=C[C@]4(C)[C@@]3(F)[C@@H](O)C[C@]2(C)[C@@]1(O)C(=O)COC(=O)C(C)(C)C` [flumethasone-pivalate] (10 µM) displayed a morphology score of 0.324. In addition, the SARS-CoV-2 infection rate in experiment [2] was 80% (inactive).

As to `Cc1nc[nH]c1CCN` [4-methylhistamine] (10 µM), the morphology score in experiment [1] came to 0.105. The SARS-CoV-2 infection rate in experiment [2] was 99.5% (inactive).

Compound `CNNCc1ccc(C(=O)NC(C)C)cc1` [procarbazine] (10 µM) returned a morphology score in experiment [1] of 0.133. The SARS-CoV-2 infection rate in experiment [2] was 106% (inactive).

Take `CCC(=O)O[C@H](CC(=O)O)C[N+](C)(C)C` [levocarnitine-propionate] (10 µM): the morphology score in experiment [1] is -0.0873. In experiment [2], the SARS-CoV-2 infection rate is 104% (inactive).

In turn, `CC(C)[C@H](N)C(=O)OCC(CO)OCn1cnc2c(=O)nc(N)[nH]c21` (mixture of isomers) [valganciclovir] (10 µM) gave a morphology score in experiment [1] of 0.118. Also, the SARS-CoV-2 infection rate in experiment [2] is 102% (inactive).

On to `C[C@H](c1ccc2ccc(OC3CCC(C(F)(F)F)CC3)c(C(F)(F)F)c2c1)N1C2CCC1CC(C(=O)O)C2` (some centres undefined) [autotaxin-modulator-1] (10 µM), for which the morphology score in experiment [1] was determined as 0.317. For the same compound, the SARS-CoV-2 infection rate in experiment [2] was 91% (inactive).

In turn, `CCC(CC)O[C@@H]1C=C(C(=O)O)C[C@H](N)[C@H]1NC(C)=O` [oseltamivir-carboxylate] (10 µM) displayed a morphology score in experiment [1] of -0.0548. In experiment [2], the SARS-CoV-2 infection rate is 102% (inactive).

In experiment [1], `O=c1c(-c2ccc(O)cc2)coc2c([C@@H]3O[C@H](CO)[C@@H](O)[C@H](O)[C@H]3O)c(O)ccc12` [puerarin] (10 µM) yielded a morphology score of 0.0648. Also, in experiment [2], the SARS-CoV-2 infection rate was 98.5% (inactive).

`O=C(Nc1nc2ccc(NC(=O)C34CC5CC(CC(C5)C3)C4)cc2s1)c1ccccc1` (0.833333 µM) registered a morphology score in experiment [1] of -0.0802. Besides, the SARS-CoV-2 infection rate in experiment [2] was 105% (inactive).

Take `CC1Nc2ccc(Cl)cc2S(=O)(=O)N1` (centres undefined) (10 µM): the morphology score in experiment [1] is 0.135. In addition, in experiment [2], the SARS-CoV-2 infection rate is 100% (inactive).

As to `O=C(Nc1ccc(Br)cc1)c1cc(Br)cc(Br)c1O` [tribomsalan] (10 µM), the morphology score in experiment [1] is 0.043. In addition, the SARS-CoV-2 infection rate in experiment [2] is 106% (inactive).

Consider `CCCCCCOc1ccccc1C(N)=O` [exalamide] (10 µM), for which the morphology score in experiment [1] was determined as 0.105. In experiment [2], the SARS-CoV-2 infection rate is 108% (inactive).

As to `Nc1c(CC(=O)O)cccc1C(=O)c1ccccc1` [amfenac] (10 µM), the morphology score in experiment [1] was found to be 0.0516. For the same compound, in experiment [2], the SARS-CoV-2 infection rate is 104% (inactive).
